From PubChem BioAssay
Rows were chosen to be rich in hits. Some 3.7% of all compounds tested hit in one or more screens of this group.
Anthrax LF prot: anthrax lethal factor protease inhibition | AID 588501 | inhibition, % at 10 µM | multiplex microsphere protease cleavage assay, LF | 360,000 tested, 0.12% active; also: plate controls were buffer without enzyme for full effect and enzyme alone for no effect
Bead autofluor: counter-screen for toxin protease inhibitors: compound fluorescence | compound autofluorescence counterscreen, microsphere flow cytometry; stronger effect = higher value | fluorescence intensity (concentration not given with the values) | 360,000 tested, 3.1% active; in the data active = fluorescence intensity above about 16000; inconclusive = no clear call, values can overlap the other calls
BoNT F protease: blocks Botulinum neurotoxin F light chain protease; inhibition, % at 10 µM; Multiplex microsphere protease cleavage assay, flow cytometry; 360,000 tested, 0.22% active; AID 588497; in the data active = inhibition above about 35%, passing the limit was not always enough; inconclusive = no clear call, values can overlap the other calls; also: plate controls were buffer without enzyme for full effect and enzyme alone for no effect
BJeLR viability: BJeLR cell viability loss | BJeLR (HRASV12) viability, CellTiter-Glo ATP luminescence, 48 h | inhibition, % (concentration not given with the values) | 300,000 tested, 0.17% active | AID 1554; in the data active = inhibition above about 50%; inconclusive = no clear call, values can overlap the other calls
BoNT A protease: blocks Botulinum neurotoxin A light chain protease; multiplex microsphere protease substrate cleavage, flow cytometry; inhibition, % at 10 µM; 360,000 tested, 0.17% active; also: plate controls were buffer without enzyme for full effect and enzyme alone for no effect
Vc quorum ag: induces V. cholerae light production without autoinducers; V. cholerae BH1578 lux reporter, luminescence, 6 h; activation, % at 18.7 µM; 350,000 tested, 0.16% active; in the data active = activation mostly above about 9.7%, no sharp cut-off; inconclusive = no clear call, values can overlap the other calls; inactive = mostly below about 3.7%
Numbers without * were called inactive; i = inactive; ? = inconclusive; / = no result shown. Rule as the data show it, unless noted: active = inhibition above about 30%; inconclusive = no clear call, values can overlap the other calls; inactive = below that.

SMILES	Anthrax LF prot	Bead autofluor	BoNT F protease	BJeLR viability	BoNT A protease	Vc quorum ag
Cn1nc(C(C)(C)C)cc1C(=O)N1CCCCC1c1cc(C(=O)NCc2ccc(F)cc2)no1 (stereo not given)	-6	3888	4	/	0	0
CCOC(=O)c1c(-c2ccccc2)nc2ccc(C)cn12	2	19967*	0	3	?	i
CCOC(=O)CSc1nc2sc3c(c2c(=O)n1-c1ccccc1)CCN(C(C)C)C3	6	5608	4	-27	56*	i
CCCCCc1c(O)nc(SCCN(CC)CC)[nH]c1=O	-4	3495	-6	5	-1	i
O[C@@H]1CN(Cc2cccs2)[C@@H](c2ccc(Cl)cc2)C[C@H]1n1cc(-c2ccc(F)cc2)nn1	-7	2865	1	/	0	0
Cc1ccc(NC(=O)C(C)Sc2nnc3n2CCCCC3)cc1S(=O)(=O)N1CCOCC1 (stereo not given)	-2	3960	-7	/	0	1
CCCCCCn1cc(CN2CC(N3CCN(C4CCN(C)CC4)CC3)CS2(=O)=O)nn1 (stereo not given)	-3	4533	6	/	0	/
C[C@@H]1CN([C@@H](C)CO)C(=O)c2cccc(NC(=O)Nc3ccccc3)c2O[C@H]1CN(C)C(=O)Nc1cccc2ccccc12	-2	3865	1	/	0	0
O=c1[nH]c(=O)n(Cc2ccco2)c2c1C(C(F)(F)F)(C(F)(F)F)N=C(C1CCCCC1)N2	-15	20476*	2	-8	2	i
CC1CCN(c2nc3c(c(=O)n(C)c(=O)n3C)n2CCSc2nc3ccccc3s2)CC1	0	9205	4	4	0	0
CCc1sc(NS(C)(=O)=O)nc1-c1ccccc1	-4	23262*	-3	3	-1	-1
NCC12CC3CC(C1)CC(CN)(C3)C2	-3	23074*	-7	-7	0	i
Cc1cn(C2CC(O)C(O)C(CO)O2)c(=O)[nH]c1=O (stereo not given)	4	5384	0	/	0	/
C=CCN(c1ccc(C(=O)NC(C)C)cc1)S(C)(=O)=O	-5	23751*	-2	5	0	0
O=c1[nH]c2cc([N+](=O)[O-])ccc2c2cc(Br)ccc12	0	3507	-2	/	0	3
CCOC(=O)C1C(C(=O)OCC)C2C(=O)C3C(C(=O)OCC)C(C(=O)OCC)C3C(=O)C12 (stereo not given)	-6	3663	-3	/	0	i
CCc1nc2c(OCCC3CCCCC3)cccn2c1N(C=O)Cc1ccc(OC)cc1	-6	2909	-2	/	0	-1
CC1(C(=O)NS(=O)(=O)c2ccc(C#N)cc2)CCN1C(=O)Cc1cc(F)ccc1F (stereo not given)	0	4050	-2	/	-1	1
CCOCCCNC(=O)c1ccc(N(C)S(=O)(=O)c2ccc(OC)cc2)cc1	2	11197	1	/	0	0
Cn1c(=O)c2[nH]c(CCCCCCCc3nc4ccccc4[nH]3)nc2n(C)c1=O	-1	2787	-8	/	0	-5
CCOC(=O)C1=C(C(=O)OCC)c2ccc(OC)c(OC)c2C1	-8	3257	-9	/	0	/
O=C1CN(C(=O)CSc2nnnn2-c2ccc(Cl)cc2)c2ccccc2N1	-2	21884*	3	-14	?	i
COc1ccc(-c2nnn(CC(=O)N(CC(=O)NCCC(C)C)Cc3cccs3)n2)cc1OC	-3	16733*	-2	-8	?	0
CCN(CCCNC(=O)COc1cc(=O)n(C)c2ccccc12)c1cccc(C)c1	-12	17522*	4	4	7	i
O=S1(=O)NC(=NCc2ccccc2)c2ccccc21	-6	19517*	6	-5	?	i
SMILES	Anthrax LF prot	Bead autofluor	BoNT F protease	BJeLR viability	BoNT A protease	Vc quorum ag
O=C(OCn1ncc(Cl)c(Cl)c1=O)c1ccccc1Cl	-1	16218*	-4	-44	0	i
Cc1c(NC(=O)c2ccccc2N)cccc1C(=O)O	-4	20340*	2	-6	0	i
Cc1nn(C(C)C(=O)NC2C(=O)N3C(C(=O)O)=C(CSc4nnnn4C)CSC23)cc1Cl (stereo not given)	-6	4177	2	8	-1	25*
CCOC(=O)c1c(NC(=S)Nc2ccc(OCC)cc2)sc2c1CCN(C)C2	6	5339	-3	-4	6	0
CCOC(=O)C1=C[C@@H](C2CCCC2)N(S(=O)(=O)c2ccc([N+](=O)[O-])cc2)[C@H]1c1ccccc1	0	5941	1	/	0	/
CCCn1c(=O)c(C(=O)Nc2ncccc2C)c(O)c2ccccc21	-4	3926	1	0	0	0
COc1cc2nc(C3CC3)n(NC(=O)c3ccc(F)cc3)c(=O)c2cc1OC	-1	24457*	-3	-12	?	2
COc1ccc(CN(C)CCCn2cnc3c(SC)ncnc32)cc1OC	-2	3716	-4	/	0	-1
COc1ccc(CN2CC[C@@H]3CN(C(C)=O)[C@H](c4ccccc4Br)C[C@@H]32)cc1	4	7214	2	/	0	/
CCOC(=O)C1=C(O)CSC1=Nc1ccc(Cl)cc1	-1	16689*	-1	3	-1	-4
COc1ccc(CC(=O)N2CCN(C)CC2)cc1	-2	16186*	-2	-5	0	2
Cc1cc(C)c(C2=NOC(O)(C(F)(F)F)C2)c(=O)[nH]1 (stereo not given)	0	2539	-4	13	0	0
NC(=S)N=Nc1c(O)n(Cc2ccccc2)c2ccccc12	0	8740	6	-1	1	0
N=c1c2c(-c3ccccc3)c(-c3ccccc3)n(Cc3ccccc3)c2ncn1CCO	-1	22944*	-1	-11	?	0
CC(=O)c1ccc(N2CCN(C(=O)C3(S(=O)(=O)c4ccc(Cl)cc4)CC3)CC2)cc1	-1	19219*	0	-1	0	1
COc1ccc(C(=O)COC(=O)C2COc3ccccc3O2)c(OC)c1 (stereo not given)	-2	3417	-1	/	0	0
O=C(COC(=O)c1ccc(O)cc1)NC1CCCC1	10	3803	14	-6	-1	i
Cc1ccc2c(c1)c1nc3ccccc3nc1n2C	4	3344	21	-3	24	7
COc1ccc(Cl)c(-c2cc(C(=O)Nc3ccc(F)cc3)[nH]n2)c1	0	2884	6	/	1	0
Cc1ccc(CSc2nnc(-c3ccc(S(=O)(=O)N4CCCC4)cc3)o2)cc1	-6	22758*	-5	0	0	-14
Cc1ccc(-c2cc3nc(C)cc(NCc4ccco4)n3n2)cc1	-4	16495*	7	-1	2	i
Cc1ccc(NC(=O)c2ccccc2N(C)S(C)(=O)=O)cc1C	-2	23559*	-3	-3	1	0
C[C@H](O)[C@@H]1C(=O)N2CCc3c([nH]c4ccccc34)[C@@H]2C[C@@H]1N(C)Cc1ccc(Cl)cc1	-11	3483	-1	/	0	i
S=C(NCc1cccs1)Nc1cccc(Cl)c1	-6	18567*	-14	-5	-11	i
Cn1c(SCC(=O)c2ccccc2)nnc1-c1ccc(O)cc1	1	20320*	3	-4	1	i
Nc1ncnc2c1ccn2[C@H]1CN(Cc2ccc3c(c2)OCO3)C[C@@H](COC(=O)c2ccccc2)O1	-5	4016	-3	/	0	0
CC(C)NS(=O)(=O)c1ccc(N2C(=O)c3ccccc3C2=O)cc1	-3	19293*	4	-4	3	0
